Outcome and AC50 data for seven compounds are collected here from PubChem BioAssay (EPA / NIEHS).

Values joined by “and” are separate entries in the source; they are usually repeats but may differ in a detail not shown here. Equal entries are not always repeated. Inconclusive results are not listed. A structure can be active in one record and inactive in another. Active and inactive are the calls of the source. Rule for the calls, unless noted: active = hit-call score of the fitted dose curve at least 0.9, where 1 is the maximum; inactive = score below 0.9.

Assay [1] in a line: CCTE_Shafer_MEA_acute_per_network_burst_spike_number_mean: CCTE's Neural Acute Assay for Average Number of Spikes in a Network Burst, Shafer Lab (AID 2284019).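 For AC50: curve fitted for loss of signal so actives reduce spikes per network burst.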 In a few lines:
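Rat primary cortical neurons on 48-well MEA at DIV 13 or 15, 37 C; compounds 0.03-40 uM, at least three wells each. 40-min baseline then 40-min exposure recording; percent change in mean spikes per network burst.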

Assay [2] is described as follows: CCTE_Shafer_MEA_acute_per_network_burst_spike_number_std: CCTE's Neural Acute Assay for Standard Deviation of Number of Spikes in a Network Burst, Shafer Lab (AID 2284020).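 Note: fitted for decrease in spike-number SD versus DMSO so actives lower it.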 In short, it runs like this:
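Rat primary cortical neurons on 48-well MEA (16 electrodes/well), treated DIV 13 or 15 at 0.03-40 uM, ≥3 wells per compound. 40 min recordings at 37 C before and after dosing; value is percent change in network-burst spike-number SD, negative direction vs DMSO.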

Assay [3] is described as follows: CCTE_Shafer_MEA_acute_per_network_burst_electrodes_number_mean: CCTE's Neural Acute Assay for Mean Number of Electrodes in a Network Burst, Shafer Lab (AID 2284021).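 Note: curves fitted for decreases only so hits reduce electrodes per burst.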 In short, it runs like this:
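Rat primary cortical neurons on 48-well MEAs, DIV 13 or 15, were treated at 0.03-40 uM. Spikes were detected at 8x rms noise and recorded at 37 C. The mean electrodes per network burst in a 40 min exposure recording was expressed as percent change from a 40 min baseline.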

Assay [4] can be described thus: CCTE_Shafer_MEA_acute_network_burst_percentage: CCTE's Neural Acute Assay for Percentage of Network Bursts, Shafer Lab (AID 2284022).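 Note: curves fitted for loss so actives lower network burst percentage.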 In short, it runs like this: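 Rat primary cortical neuron networks on 48-well MEA plates, DIV 13 or 15, treated acutely with compound (0.03-40 uM, at least three wells). Percent of spikes within network bursts compared between 40-min recordings before and during exposure at 37 C, expressed as percent change.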

The nature of assay [5]: CCTE_Shafer_MEA_acute_cross_correlation_area: CCTE's Neural Acute Assay for Area of Cross Correlation, Shafer Lab (AID 2284024).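 Note: curves fitted for loss of cross-correlation area so actives lower synchrony.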 In short, it runs like this:
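Rat primary cortical neurons on 48-well MEA, DIV 13 or 15; compounds 0.03-40 uM. Baseline and post-exposure 40 min recordings at 37 C; percent change in area under pooled inter-electrode cross-correlation near zero lag, relative to DMSO.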

Assay [6] can be described thus: CCTE_Shafer_MEA_acute_cross_correlation_HWHM: CCTE's Neural Acute Assay for Cross Correlation at Half Width at Half Maximum, Shafer Lab (AID 2284026).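 Note: hits are a decrease in cross-correlogram half width relative to DMSO.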 In short, it runs like this: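 Rat primary cortical neurons on 48-well MEA plates; 40-min baseline and 40-min post-exposure recordings at 37 C on DIV 13 or 15, compounds 0.03-40 uM. Spikes detected at 8x rms noise; percent change in cross-correlogram HWHM per well vs baseline.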

Assay [7] in a line: CCTE_Shafer_MEA_acute_synchrony_index: CCTE's Neural Acute Assay for Synchrony, Shafer Lab (AID 2284027).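 Note: fitted for loss of signal so actives lower synchrony relative to DMSO.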 In a few lines: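 Readout is percent change in the unitless network synchrony index (0 low, 1 high) between a 40-min baseline and a 40-min recording in compound. Cultures were primary rat cortical neurons on MEAs, treated at 0.03-40 uM on DIV 13 or 15.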
A short description of assay [8]: CCTE_Deisenroth_AIME_384WELL_CTox_Active: Cytotoxicity Assessment (CTOX) in CCTE's 384-well Estrogen Receptor Transactivation Assay with AIME metabolic competence (metabolism positive), Deisenroth Lab (AID 2284037; active = hit-call score of the fitted dose curve at least 0.9, where 1 is the maximum;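 note: chemicals first conditioned 2 h by alginate-bound induced rat liver S9 before cells; activity means signal loss indicating cell death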). In short, it runs like this:
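Chemicals pre-incubated 2 hours with alginate-immobilised phenobarbital/beta-naphthoflavone-induced male Sprague Dawley rat liver S9, then conditioned medium applied 24 hour to VM7Luc4E2 cells. Viability by fluorogenic protease substrate; 10-point series 0.002 - 200 uM.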

Assay [9] can be described thus: CCTE_Deisenroth_AIME_384WELL_CTox_Inactive: Cytotoxicity Assessment (CTOX) in CCTE's 384-well Estrogen Receptor Transactivation Assay without AIME metabolic competence (metabolism negative), Deisenroth Lab (AID 2284039; active = hit-call score of the fitted dose curve at least 0.9, where 1 is the maximum;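 note: cell viability via live-cell protease substrate cleaved to fluorescent probe; loss of fluorescence signal means loss of viability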). In a few lines: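 VM7Luc4E2 human breast cells received conditioned medium from a 2 h incubation of chemical with alginate-water microspheres (no S9), then were exposed 24 h. Viability was read as protease-substrate cleavage to a fluorescent probe; loss of signal was fitted bidirectionally over 0.002–200 uM.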

For assay [10], the target named is Estrogen receptor (Homo sapiens) (UniProt P03372). As to the kind of experiment: CCTE_Deisenroth_AIME_384WELL_LUC_Shift: CCTE's 384-well Estrogen Receptor Transactivation Assay with AIME metabolic competence data shift (ERTA luciferase; difference in metabolism positive and negative), Deisenroth Lab (AID 2284041).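 Note: shift is response with S9 minus without S9 so positive means metabolism raised ER signal.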 In a few lines:
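Chemicals (0.002–200 uM, 10 points) pre-incubated 2 h with alginate-encapsulated induced male Sprague Dawley rat liver S9 or S9-free, then medium applied 24 h to VM7Luc4E2 cells; luciferase. Endpoint is per-concentration difference, S9-positive minus negative.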

The nature of assay [11]: CCTE_Shafer_MEA_dev_firing_rate_mean: CCTE's Neural Network Formation Assay for Mean Firing Rate, Shafer Lab (AID 2284031).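 For AC50: curve fitted for loss of firing so AC50 reflects decreased mean firing rate.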 In a few lines: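 Rat primary cortical neurons were seeded on multielectrode arrays and treated from plating through day 12, with redosing at each feed. Spontaneous spiking was recorded four times; mean firing rate AUC was fitted downward against DMSO.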

Assay [12] is described as follows: CCTE_Shafer_MEA_dev_per_burst_spike_percent: CCTE's Neural Network Formation Assay for Percent of Spikes in a Burst, Shafer Lab (AID 2284032).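 For AC50: fitted as a decrease in burst spike percentage below DMSO baseline.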 In short, it runs like this: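 Rat primary cortical neurons on 16-electrode MEA wells, dosed from plating day 0 for 12 days with renewal on DIV 5 and 9; spikes-in-bursts percentage averaged over bursting electrodes, collapsed as AUC across days 5, 7, 9, 12; loss direction versus DMSO.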

Assay [13] in a line: CCTE_Shafer_MEA_dev_active_electrodes_number: CCTE's Neural Network Formation Assay for Number of Active Electrodes, Shafer Lab (AID 2284040; active = hit-call score of the fitted dose curve at least 0.9, where 1 is the maximum;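 for AC50: potency for loss of active electrodes versus DMSO so lower counts are hits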). In short, it runs like this:
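Primary rat cortical neurons on 16-electrode MEA wells, exposed from day 0 through day 12 with compound renewed at DIV 5 and 9 feeds. Active electrodes (mean firing ≥5 spikes/min) counted at DIV 5, 7, 9, 12; trapezoidal AUC across days, loss-of-signal versus DMSO.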

Assay [14] is described as follows: CCTE_Shafer_MEA_dev_bursting_electrodes_number: CCTE's Neural Network Formation Assay for Number of Bursting Electrodes, Shafer Lab (AID 2284043; active = hit-call score of the fitted dose curve at least 0.9, where 1 is the maximum;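 for AC50: potency is for loss of bursting electrodes relative to DMSO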). In short, it runs like this: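 Primary rat cortical neurons plated on 16-electrode MEA wells, exposed from day 0 with compound renewed at DIV 5 and 9. Electrodes bursting ≥1 burst per 2 min counted on days 5, 7, 9 and 12; trapezoidal AUC across days, fitted for loss versus DMSO.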

The target of assay [15] is Estrogen receptor (Homo sapiens) (UniProt P03372). Description: CCTE_Deisenroth_AIME_384WELL_LUC_Active: CCTE's 384-well Estrogen Receptor Transactivation Assay with AIME metabolic competence (ERTA luciferase; metabolism positive), Deisenroth Lab (AID 2284030; active = hit-call score of the fitted dose curve at least 0.9, where 1 is the maximum). In short, it runs like this: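 Chemicals (10-point, 0.002-200 uM) were first incubated 2 hours with alginate-immobilized induced male Sprague Dawley rat liver S9. The conditioned medium was then applied to VM7Luc4E2 cells for 24 hours, with ER luciferase induction read by luminescence relative to 17beta-estradiol.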
Estrogen receptor (Homo sapiens), sequence (P03372 whole entry, looked up): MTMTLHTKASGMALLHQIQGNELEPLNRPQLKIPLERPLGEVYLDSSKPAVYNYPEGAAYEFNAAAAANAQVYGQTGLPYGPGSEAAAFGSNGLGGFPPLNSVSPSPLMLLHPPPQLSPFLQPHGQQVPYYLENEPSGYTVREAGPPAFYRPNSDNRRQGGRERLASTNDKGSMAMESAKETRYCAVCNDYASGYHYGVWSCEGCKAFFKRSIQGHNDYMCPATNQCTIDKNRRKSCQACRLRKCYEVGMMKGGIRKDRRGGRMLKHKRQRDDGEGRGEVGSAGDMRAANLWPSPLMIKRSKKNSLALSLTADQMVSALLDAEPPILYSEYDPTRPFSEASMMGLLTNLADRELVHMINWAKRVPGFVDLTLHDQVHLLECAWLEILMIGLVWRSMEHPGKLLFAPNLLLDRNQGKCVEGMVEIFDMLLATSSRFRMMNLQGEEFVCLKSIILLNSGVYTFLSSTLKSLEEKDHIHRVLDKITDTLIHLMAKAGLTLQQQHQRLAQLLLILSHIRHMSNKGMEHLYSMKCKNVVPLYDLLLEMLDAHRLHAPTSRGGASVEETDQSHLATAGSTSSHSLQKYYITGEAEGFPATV

Assay [16] shares this target. Description: CCTE_Deisenroth_AIME_384WELL_LUC_Inactive: CCTE's 384-well Estrogen Receptor Transactivation Assay without AIME metabolic competence (ERTA luciferase; metabolism negative), Deisenroth Lab (AID 2284038; active = hit-call score of the fitted dose curve at least 0.9, where 1 is the maximum;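 note: hits raise estrogen receptor luciferase signal so potencies reflect agonists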). In a few lines:
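Metabolism-negative mode: chemicals (10-point, 0.002–200 uM) held 2 h with alginate-water microspheres, then conditioned medium applied to VM7Luc4E2 cells for 24 h. Luciferase induction referenced to 17beta-estradiol.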

Turning to `CCCCC(O)(Cn1cncn1)c1ccc(Cl)cc1Cl` (stereo not drawn), the call in assay [1], in assay [2], in [3], in assay [5], in [6] and in assay [7] was inactive. Moreover, in assay [10], the result was inactive. The AC50 – broadly, the concentration at which the activity in the assay is half-maximal – in assay [4] was 2.23 µM (active); in assay [8], 162 µM (active); in assay [9], 100 µM (active).

Regarding `CN/C(=N\[N+](=O)[O-])NCc1cnc(Cl)s1`, the call in [1], in [2], in assay [3], in assay [4], in [6] and in assay [7] was inactive. In addition, the result in [11], in assay [12], in [13] and in assay [14] was inactive. Moreover, the AC50 in assay [5] is 0.16 µM (active).

In the case of `Cc1c(COC(=O)[C@@H]2[C@H](/C=C(\Cl)C(F)(F)F)C2(C)C)cccc1-c1ccccc1`, the result in assay [1], in [3] and in assay [5] was inactive. Also, the AC50 is 0.931 µM (active) in assay [2]; 0.225 µM (active) in assay [4]; 2.29 µM (active) in [6]; 0.786 µM (active) in [7]; 847 nM (active) and 2.07 µM (active) in assay [11]; 1.65 µM (active) and 1.51 µM (active) in assay [12]. In addition, the half-maximal activity concentration (AC50) in assay [13] was 2.84 µM (active) and 3.36 µM (active); in [14], 1.56 µM (active) and 1.65 µM (active).

Consider `C=C(C)CN(CC)c1c([N+](=O)[O-])cc(C(F)(F)F)cc1[N+](=O)[O-]`, for which the compound was classed as inactive in [1], in assay [2], in assay [3], in [4], in [5] and in assay [6]. Besides, the result in [7], in assay [15], in [8], in [16], in [9] and in assay [10] was inactive. Also, the AC50 in [11] was 12.8 µM (active); in assay [12] it was 18.6 µM (active); in assay [13], 16.9 µM (active); in [14] it was 16.4 µM (active).

On to `O=C(Nc1ccccc1-c1ccc(Cl)cc1)c1cccnc1Cl`, for which the compound was called inactive in assay [1], in [2], in [3], in assay [4], in assay [5] and in assay [15]. Also, the outcome in assay [11], in assay [12], in assay [16], in [13], in assay [10] and in assay [14] was inactive. The AC50 was 23.5 µM (active) in assay [6]; 25.3 µM (active) in assay [7]; 4.96 µM (active) in [11]; 9.36 µM (active) in assay [12]; 9.92 µM (active) in assay [13]; 7.09 µM (active) in assay [14].

Consider `CCOc1nc(F)cc2nc(S(=O)(=O)Nc3c(Cl)cccc3Cl)nn12`, for which the compound was classed as inactive in [1], in assay [2], in [3], in assay [4], in assay [5] and in assay [6]. In addition, the compound was called inactive in assay [7], in [8], in assay [16] and in [10]. Moreover, in [9], the AC50 was 146 µM (active).

With `COP(=S)(OC)SCn1nnc2ccccc2c1=O`, the concentration at half-maximal activity (AC50) is 24.1 µM (active) in assay [1] and 100 µM (active) in assay [9]. Also, the outcome in assay [1], in [2], in assay [3], in [4], in [5] and in [6] was inactive. For the same compound, the compound was classed as inactive in [7], in [15], in assay [11], in assay [12], in assay [8] and in assay [16]. Further, the outcome in assay [10] and in [14] was inactive.
